# PubChem BioAssay (NCI)
# The panel holds about 83,000 compounds, 20% with a hit somewhere; the sample as a whole holds those more often.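 Single-dose data. Exposure time 48 hours. Values below 10 considered active.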 Unmarked numbers belong to inactive results. Active and inactive are the calls of the source.
# Tested on: NCI-H460 lung
# Experiment: NCI-60 one-dose screen, 48 h (100 = growth as untreated, 0 = no growth, -100 = all killed)
# Settings: 10 µM
row,Compound,growth
1,CN(C)c1nc2c([nH]1)c(=O)n(C)c(=O)n2C,103%
2,NC(=S)N/N=C/c1ccc(N)cc1,106%
3,N#Cc1ccc(OC(=O)Nc2ccc(Cl)c(Cl)c2)cc1,99.8%
4,CCOC(=O)CSc1c([N+](=O)[O-])ncn1C,104%
5,Cc1cc(=O)n(-c2ccc(F)cc2)[nH]1,106%
6,c1ccc2c(c1)Sc1ccccc1S2,101%
7,Nc1ncnc2c1nc(N)n2C1OC(CO)C(O)C1O (stereo not given),-60.3% (active)
8,C=CCOC(=O)C(=O)OCC=C,112%
9,O=[N+]([O-])c1cccc2nsnc12,103%
10,CCOC(=O)c1cc2cccc(OC)c2oc1=O,110%
11,CSC(=N\N=C\c1ccc(N(C)C)cc1)/N=C/N(C)C,95.4%
12,O=C(O)CCCc1ccccc1,115%
13,COc1cc([C@@H]2c3cc4c(cc3[C@H](O)[C@H]3COC(=O)[C@H]23)OCO4)cc(OC)c1OC,9.21% (active)
14,CCC(C)(O)c1ccc(C)cc1 (stereo not given),105%
15,O=C1C=CC(=O)N1c1ccc(I)cc1Cl,109%
16,O=C(O)CCC(NC(=O)OCc1ccccc1)C(=O)O (stereo not given),111%
17,CC12CC3CC1C(C(=O)O2)C3C(=O)O (stereo not given),108%
18,CCc1nc(N)nc(N)c1-c1ccc(Cl)cc1,21.2%
19,Cc1cc(OCCO)cc(C)c1Cl,114%
20,Cc1nc2ccccc2c2nnc(SCC(=O)N(Cc3ccccc3)c3ccccc3)n12,107%
